About 14,000 (4.5%) of roughly 310,000 compounds showed an effect of 50% or more. Effects have a minus sign here. Shown is part of a subset that was picked to be rich in strong results.
biological target: human ether-à-go-go-related gene (hERG) potassium channel (human, UniProt Q12809); experiment: primary screen, population patch clamp on CHO cells stably expressing hERG; higher = less effect of the substance
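Also: peak tail current of the secondary pulse compared with the same well before compound.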

human ether-à-go-go-related gene (hERG) potassium channel, sequence (Q12809 whole entry, looked up): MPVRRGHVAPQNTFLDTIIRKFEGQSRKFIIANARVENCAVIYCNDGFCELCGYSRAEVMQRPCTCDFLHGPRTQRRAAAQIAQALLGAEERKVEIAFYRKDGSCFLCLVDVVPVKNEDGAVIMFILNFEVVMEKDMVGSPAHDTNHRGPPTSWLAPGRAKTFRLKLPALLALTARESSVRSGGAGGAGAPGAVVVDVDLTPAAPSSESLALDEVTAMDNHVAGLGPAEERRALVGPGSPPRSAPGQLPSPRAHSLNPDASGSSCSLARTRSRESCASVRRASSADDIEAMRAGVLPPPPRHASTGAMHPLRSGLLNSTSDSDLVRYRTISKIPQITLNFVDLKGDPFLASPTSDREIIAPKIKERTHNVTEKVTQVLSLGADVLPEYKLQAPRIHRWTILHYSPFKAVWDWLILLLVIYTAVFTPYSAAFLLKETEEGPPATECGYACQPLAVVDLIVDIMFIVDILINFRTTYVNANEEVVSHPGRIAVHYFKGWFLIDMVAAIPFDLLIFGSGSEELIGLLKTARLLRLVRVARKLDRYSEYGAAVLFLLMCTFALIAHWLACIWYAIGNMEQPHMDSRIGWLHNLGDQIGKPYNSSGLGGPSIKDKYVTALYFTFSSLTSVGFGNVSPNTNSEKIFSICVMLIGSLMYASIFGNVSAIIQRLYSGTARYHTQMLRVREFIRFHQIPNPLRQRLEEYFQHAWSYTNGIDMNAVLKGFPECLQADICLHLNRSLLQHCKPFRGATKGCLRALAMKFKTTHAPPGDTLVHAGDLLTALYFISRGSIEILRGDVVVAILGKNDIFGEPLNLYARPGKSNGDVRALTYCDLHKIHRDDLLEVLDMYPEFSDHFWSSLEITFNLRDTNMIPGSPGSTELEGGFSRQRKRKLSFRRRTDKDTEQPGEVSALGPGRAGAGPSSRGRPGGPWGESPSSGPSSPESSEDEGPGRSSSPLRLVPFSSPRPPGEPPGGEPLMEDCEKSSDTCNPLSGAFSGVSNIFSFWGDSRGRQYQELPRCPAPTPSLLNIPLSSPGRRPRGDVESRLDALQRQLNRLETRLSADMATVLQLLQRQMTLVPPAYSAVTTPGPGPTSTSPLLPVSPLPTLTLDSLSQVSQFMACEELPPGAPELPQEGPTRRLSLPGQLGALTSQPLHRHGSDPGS

Row | Structure (SMILES) | hERG current change (%, negative = inhibition) at 10uM [%]
1 | CCOC(=O)C1=C(C)Nc2ccccc2N=C1NC(=O)c1cccc(S(=O)(=O)NCc2ccccc2)c1 | -19.4
2 | CS(=O)(=O)N1CCC(C(=O)Nc2cc(Cl)cc(Cl)c2)CC1 | 4.85
3 | CCN(CC(=O)Nc1ccc(OC)cc1)C(=O)COc1cccc2c1OC(C)(C)C2 | -14.1
4 | Cn1c(SCC(=O)Nc2nc3c(s2)CCCC3)nnc1-c1ccccc1 | -16.4
5 | COCC1CCN(C(=O)c2cc(COc3ccccc3SC)on2)C1 (stereo not drawn) | -33.9
6 | Cn1cnnc1SCC(=O)Nc1cccc(S(=O)(=O)N2CCCCCC2)c1 | -17.4
7 | O=C(N/C(=C/c1cccc([N+](=O)[O-])c1)C(=O)N1CCOCC1)c1ccccc1Br | -7.05
8 | COc1ccc2c(-c3ccccc3)cc(SC(C)C(N)=O)nc2c1 (stereo not drawn) | 19.3
9 | Cc1ccccc1NC(=O)COc1coc(CN2CCN(Cc3ccccc3)CC2)cc1=O | -53.3
10 | CCOC(=O)C1CCCN(C(=O)c2cc3ccc(OC)cc3[nH]2)C1 (stereo not drawn) | 6.4
11 | CC1CCC(C(C)C)C(OCC(O)CNC(C)c2ccccc2)C1.Cl (stereo not drawn) | 0.875
12 | CCc1cc(C(c2cccc(OC)c2)N2CCOCC2)c(NC(=O)c2ccccc2)s1 (stereo not drawn) | -1.91
13 | COc1ccc(/C=N/Nc2nc(-c3cccnc3)nc3ccccc23)cc1OC | -22.2
14 | CCOc1ccccc1NC(=O)NCc1ccccc1 | 0.101
15 | CC(=O)c1ccc(NC(=O)C(C)Nc2ccc(Cl)cc2)cc1 (stereo not drawn) | -4.45
16 | CC(C)Cn1c(-c2ccco2)csc1=Nc1cccnc1 | 8.45
17 | CC(C)N1CC(O)=C(c2ccccc2)C1=N | -0.355
18 | CCCC(=O)Nc1cccc(NC(=O)c2cccc([N+](=O)[O-])c2C)c1 | -12.8
19 | CC(c1ccccc1)n1c(-c2ccc(Cl)cc2)n[nH]c1=S (stereo not drawn) | 13.9
20 | COc1ccc(-c2nc3ccccc3c(C(=O)Nc3ccc(S(=O)(=O)Nc4cc(C)on4)cc3)c2C)cc1 | -7.09
21 | CN(c1ccc(-c2csc(NC(=O)C3CC(=O)N(Cc4ccco4)C3)n2)cc1)S(C)(=O)=O (stereo not drawn) | -19
22 | CC(=O)c1ccn(S(=O)(=O)c2ccc(Cl)cc2)c1 | 6.57
23 | CCOCCCn1c(=NC(=O)c2ccc(OC)c(OC)c2)c(C#N)cc2c(=O)n3cccc(C)c3nc21 | -63.4
24 | O=C(NNC(=O)C1COc2ccccc2O1)c1ccccc1 (stereo not drawn) | -1.85
25 | COc1ccccc1N1CCN(C(=O)c2cn(Cc3ccccc3)nc2-c2cccnc2)CC1 | -8.12
26 | COc1ccc(CN2C3CCCC2CC(NC(=O)/C=C/c2ccccc2)C3)cc1 (stereo not drawn) | -88
27 | O=C(CN1CCN(S(=O)(=O)c2ccc(Br)cc2)CC1)c1ccc(O)c(O)c1 | -76.8

Row | Structure (SMILES) | hERG current change (%, negative = inhibition) at 10uM [%]
28 | O=C(NCc1ccccn1)c1ccc(=O)oc1 | 1.42
29 | Cc1ccc(C)n1CCN1CCN(C(=O)c2ccc(Cl)cc2)CC1 | -50.3
30 | Cc1cc(C)cc(-n2c(SCC(=O)NCc3ccc4c(c3)OCO4)nc3ccccc3c2=O)c1 | 15.9
31 | Cc1cc(C(=O)Nc2cccc3ccccc23)c(C)o1 | 4.69
32 | O=C(NCCOc1ccccc1)c1cncc(Br)c1 | -26.8
33 | CCn1nc(C)cc1C(=O)N1CCCC(C(=O)c2ccc(Oc3ccccc3)cc2)C1 (stereo not drawn) | -9.04
34 | Cc1ccc(-c2cc(C(=O)NCC3CCCO3)c3ccccc3n2)cc1C (stereo not drawn) | 12.1
35 | CN(C)CCOc1cc(Cl)cc(Cl)c1 | 7.27
36 | Fc1ccc(-[n+]2nc(Nc3ccccc3)sc2-c2c3ccccc3cc3ccccc23)cc1.[Cl-] | 18.2
37 | COc1ccccc1CN1C2CCCC1CC(NC(=O)/C=C/c1ccccc1)C2 (stereo not drawn) | -59.4
38 | CC(C)(C)c1ccc(C(=O)N2CCC(C(=O)NC3CCCCCC3)CC2)cc1 | -40
39 | COC(=O)c1c(C(=O)OC)n(CCCN)c2ccc(C)cc12.Cl | -77
40 | O=C(O)CC(NC(=O)OCc1ccccc1)c1ccc(Br)cc1 (stereo not drawn) | 20.2
41 | COc1ccc(NC(=O)c2ccc(COCC(F)(F)C(F)F)cc2)cc1OC | 7.39
42 | Cc1ccc(S(=O)(=O)CC(=O)Nc2cccc(C)n2)cc1 | 6.48
43 | COc1cccc(NC(=O)c2cc3c(=O)n4ccccc4nc3n(CC(C)C)c2=N)c1 | -82
44 | CCOC(=O)C1(CCOc2ccccc2)CCN(Cc2ccc(OCC)c(CO)c2)CC1 | -79.5
45 | COc1ccc(CNC(=O)CCSCc2ccc(C)cc2)cc1 | -16.2
46 | COCCn1c(SCC(=O)N2CCCc3ccccc32)nc2ccccc2c1=O | -72.6
47 | COc1ccc(C(=O)CCC(=O)Nc2ccc(Cl)cc2)cc1 | 11.2
48 | O=C(Nc1cccc(Cl)c1)c1nc[nH]c1C(=O)N1CCN(c2ccccc2)CC1 | 8.06
49 | Cc1ccc(NC(=O)CN(C)C(=O)c2cccc(S(=O)(=O)N3CCc4ccccc43)c2)cc1 | -15.6
50 | COc1ccc(COCC(O)CN2CCCCC2)cc1OC.Cl (stereo not drawn) | 16.6
51 | COc1ccc2[nH]cc(C(O)CN3CCN(c4ccccc4F)CC3)c2c1 (stereo not drawn) | -22
52 | CCN(CC)CCOC(=O)c1ccc(Cl)cc1.Cl | -42.7
53 | CC(NC(=O)/C=C/c1ccco1)c1nc2ccccc2n1Cc1ccccc1F (stereo not drawn) | 0.704
54 | O=S(=O)(Nc1ccc2c(c1)nc1n2CCN(Cc2ccccc2)C1)c1ccc(F)cc1 | -50.4

Source: PMC4336329 (PLoS ONE, 2015)
